This note sets out measurements from PubChem BioAssay (NCI).

Test systems include SR leukemia; RPMI-8226 leukemia; OVCAR-8 ovarian; OVCAR-5 ovarian; OVCAR-4 ovarian; SK-OV-3 ovarian; IGROV1 ovarian; OVCAR-3 ovarian; HS 578T breast; NCI/ADR-RES ovarian; T-47D breast; BT-549 breast; MDA-MB-435 melanoma; SW-620 colon; MCF7 breast; HCT-116 colon; HCC-2998 colon; KM12 colon.
Holding throughout (test): NCI-60 one-dose screen, 48 h (100 = growth as untreated, 0 = no growth, -100 = all killed)
Common to all, as to conditions: 10 µM unless noted

About 83,000 compounds went through this panel and 20% of them were active in at least one assay; those are over-represented in the sample as a whole.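 48-hour exposure, single concentration, 96-well plates; percent growth endpoint where 0 means no net growth. Active: below 10.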 Unmarked numbers belong to inactive results. The source made the active and inactive calls.

Turning to `COc1ccc2oc(=O)cc(CN3C(=O)S/C(=C\c4ccc(Cl)cc4)C3=O)c2c1`, the growth was 71.8% with SR leukemia; 73.1% in the experiment with RPMI-8226 leukemia; 100% in the experiment on OVCAR-8 ovarian; 97.3% with OVCAR-5 ovarian; 91.7% in the experiment on OVCAR-4 ovarian; 113% in the experiment with SK-OV-3 ovarian. The growth in the experiment with IGROV1 ovarian is 102%; in the experiment with OVCAR-3 ovarian, 89.1%; with HS 578T breast, 108%; in the experiment on NCI/ADR-RES ovarian, 94.6%; in the experiment with T-47D breast, 86.6%; in the experiment on BT-549 breast it was 91.5%. Besides, the growth with MDA-MB-435 melanoma is 105%; in the experiment with SW-620 colon it was 108%; in the experiment on MCF7 breast it was 86.9%; in the experiment on HCT-116 colon, 84.8%; in the experiment on HCC-2998 colon, 104%; in the experiment with KM12 colon, 96.1%.
As to `CC[n+]1c(C)ccc2cc(C)ccc21`, the growth is 94.4% in the experiment on SR leukemia; 101% in the experiment on RPMI-8226 leukemia; 88.4% in the experiment on OVCAR-8 ovarian; 109% with OVCAR-5 ovarian; 106% in the experiment with OVCAR-4 ovarian; 97.8% with SK-OV-3 ovarian. The growth in the experiment on IGROV1 ovarian is 104%; in the experiment on OVCAR-3 ovarian, 104%; in the experiment on HS 578T breast, 112%; in the experiment with NCI/ADR-RES ovarian it was 104%; with T-47D breast, 91.3%; in the experiment on BT-549 breast, 95%. Further, the growth in the experiment on MDA-MB-435 melanoma was 118%; in the experiment on SW-620 colon, 99.5%; in the experiment on MCF7 breast, 94.1%; with HCT-116 colon it was 97.1%; in the experiment on KM12 colon it was 80.7%.
Take `Cc1c(Cc2ccccc2)c(=O)oc2c(C)c(OCc3n[nH]c(=S)o3)ccc12`: the growth was 5.04% (active) in the experiment on SR leukemia; 56.6% in the experiment with RPMI-8226 leukemia; 30.6% in the experiment on OVCAR-8 ovarian; 89.9% in the experiment with OVCAR-5 ovarian; 43.8% in the experiment with OVCAR-4 ovarian; 86.9% in the experiment on SK-OV-3 ovarian. Moreover, the growth was 67.3% in the experiment with IGROV1 ovarian; 74.5% in the experiment with OVCAR-3 ovarian; 62.3% in the experiment with HS 578T breast; 99.6% in the experiment with NCI/ADR-RES ovarian; 53.1% with T-47D breast; 96.9% in the experiment with BT-549 breast. Besides, the growth in the experiment with MDA-MB-435 melanoma is 61.5%; with SW-620 colon it was -7.67% (active); in the experiment on MCF7 breast, 14.5%; in the experiment on HCT-116 colon, 6.37% (active); with HCC-2998 colon, 94.9%; in the experiment with KM12 colon it was 43.1%.
Consider `CCOc1nc(-c2ccccc2)cc2c(O)c(C(=O)N/N=C/c3ccccc3O)[nH]c(=O)c12`, for which the growth in the experiment on SR leukemia was 28.2%; in the experiment on RPMI-8226 leukemia it was 99.3%; with OVCAR-8 ovarian, 65.4%; in the experiment on OVCAR-5 ovarian it was 89.7%; in the experiment on OVCAR-4 ovarian, 93%; with SK-OV-3 ovarian it was 102%. The growth with IGROV1 ovarian is 50.1%; with OVCAR-3 ovarian it was 76.7%; with HS 578T breast it was 66.1%; in the experiment on NCI/ADR-RES ovarian, 5.38% (active); in the experiment on T-47D breast, 94%; in the experiment on BT-549 breast, 97.8%. Further, the growth was 113% in the experiment on MDA-MB-435 melanoma; 74.9% in the experiment on SW-620 colon; 72.8% in the experiment with MCF7 breast; 88.3% in the experiment on HCT-116 colon; 80.6% in the experiment with KM12 colon.
Consider `C/C=C/C/C=C/[C@H](C)C[C@H](O)[C@@H]1C[C@@H]2O[C@H]2/C=C/[C@H](O)[C@@H](O)/C=C/C[C@H](C)CC(=O)O1`, for which the growth in the experiment on SR leukemia is 69.9%; with RPMI-8226 leukemia, 42.8%; in the experiment on OVCAR-8 ovarian it was 63.7%; with OVCAR-5 ovarian, 93.4%; in the experiment on OVCAR-4 ovarian, 88.9%; in the experiment on SK-OV-3 ovarian, 102%. Also, the growth in the experiment with IGROV1 ovarian was 78.9%; in the experiment with OVCAR-3 ovarian, 84.9%; in the experiment on HS 578T breast, 11%; with NCI/ADR-RES ovarian, 71.6%; in the experiment with T-47D breast, 69.9%; with MDA-MB-435 melanoma it was 117%. For the same compound, the growth in the experiment with SW-620 colon is 94.1%; in the experiment with MCF7 breast, 83.7%; in the experiment on HCT-116 colon, 70.6%; in the experiment with HCC-2998 colon, 95.1%; with KM12 colon, 80.2%.
In the case of `COc1cc(-c2nn(-c3ccc(NC(=O)Nc4ccc(Cl)c(Cl)c4)cc3)cc2-c2ccncc2)ccc1Cl`, the growth was 6.61% (active) in the experiment on SR leukemia; -15.3% (active) in the experiment with RPMI-8226 leukemia; 29.1% in the experiment on OVCAR-8 ovarian; 72.8% in the experiment on OVCAR-5 ovarian; 36.7% with OVCAR-4 ovarian; 62.8% in the experiment with SK-OV-3 ovarian. In addition, the growth was 36.9% in the experiment with IGROV1 ovarian; 24.1% in the experiment on OVCAR-3 ovarian; -26.9% (active) in the experiment with HS 578T breast; 16.1% in the experiment with NCI/ADR-RES ovarian; 47.5% with T-47D breast; 29.1% in the experiment with MDA-MB-435 melanoma. In addition, the growth was 35.2% in the experiment with SW-620 colon; 28.4% in the experiment with MCF7 breast; 13.4% in the experiment with HCT-116 colon; 21.8% with HCC-2998 colon; 16.1% with KM12 colon.
Consider `CC(=O)NNC(=O)c1sc(NC(C)=O)nc1C`, for which the growth with SR leukemia is 87.4%; with RPMI-8226 leukemia it was 105%; with OVCAR-8 ovarian, 95.6%; in the experiment with OVCAR-5 ovarian it was 97%; with OVCAR-4 ovarian it was 122%; with SK-OV-3 ovarian, 92.6%. For the same compound, the growth in the experiment on IGROV1 ovarian is 23.4%; in the experiment on OVCAR-3 ovarian, 103%; with HS 578T breast, 74.9%; with NCI/ADR-RES ovarian, 104%; in the experiment with T-47D breast it was 76.5%; in the experiment on MDA-MB-435 melanoma, 110%. The growth was 96.9% in the experiment on SW-620 colon; 87.4% in the experiment on MCF7 breast; 90.5% with HCT-116 colon; 73.8% in the experiment with HCC-2998 colon; 105% in the experiment with KM12 colon.
Consider `CC(=O)C(CO)C(=O)Nc1ccccc1` (stereo not given), for which the growth in the experiment on SR leukemia was 94.8%; with RPMI-8226 leukemia it was 103%; in the experiment with OVCAR-8 ovarian it was 109%; in the experiment with OVCAR-5 ovarian, 102%; in the experiment on OVCAR-4 ovarian, 98%; with SK-OV-3 ovarian it was 93.8%. The growth is 105% in the experiment with IGROV1 ovarian; 110% with OVCAR-3 ovarian; 118% in the experiment on HS 578T breast; 103% in the experiment on NCI/ADR-RES ovarian; 94.5% with T-47D breast; 106% with MDA-MB-435 melanoma. Further, the growth is 109% with SW-620 colon; 91.5% with MCF7 breast; 106% in the experiment on HCT-116 colon; 99.3% in the experiment with HCC-2998 colon; 104% with KM12 colon.
As for `O=S(=O)(O)CCI`, the growth in the experiment on SR leukemia is 116%; with RPMI-8226 leukemia it was 115%; with OVCAR-8 ovarian, 113%; in the experiment with OVCAR-5 ovarian it was 108%; in the experiment on OVCAR-4 ovarian, 105%; in the experiment on SK-OV-3 ovarian, 111%. The growth in the experiment on IGROV1 ovarian is 110%; with OVCAR-3 ovarian, 114%; with HS 578T breast, 100%; in the experiment with NCI/ADR-RES ovarian, 105%; in the experiment with T-47D breast it was 99.4%; in the experiment with MDA-MB-435 melanoma, 114%. The growth in the experiment with SW-620 colon was 102%; with MCF7 breast, 98.3%; in the experiment with HCT-116 colon, 98.3%; in the experiment on HCC-2998 colon, 110%; in the experiment on KM12 colon, 114%.
